Values joined by “and” are separate entries in the source; they are usually repeats but may differ in a detail not shown here. Identical values can stand only once. About 79,000 compounds went through this panel and 15% of them were active in at least one assay; those are over-represented in the sample as a whole. More than one record can exist for a structure, and the calls need not agree. Active and inactive are the calls of the source. Rule as the data show it: active = growth inhibition above about 70%; inactive = the rest.
Legend:
[1] = NCI Yeast Anticancer Drug Screen. Data for the rad50 strain (AID 155);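 also: 0% = growth of vehicle-only cultures of the same strain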; details: S. cerevisiae rad50 strain growth inhibition, stronger effect = higher value
How it was run: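 Growth of the mutant yeast was measured after compound exposure and referenced to vehicle-treated cultures.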

[2] = NCI Yeast Anticancer Drug Screen. Data for the mec2-1 strain (AID 157); details: S. cerevisiae mec2-1 strain, stronger effect = higher value
How it was run: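 Cells of the genetically defined mec2-1 yeast strain are incubated with test compound. Inhibition of growth is calculated against vehicle-treated controls.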

[3] = NCI Yeast Anticancer Drug Screen. Data for the sgs1 mgt1 strain (AID 161);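 also: 0% = growth of cultures given vehicle only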; details: S. cerevisiae sgs1 mgt1 strain, stronger effect = higher value
How it was run: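 Read-out: growth inhibition vs vehicle controls. Cells: mutant yeast strain deficient in DNA damage repair.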

[4] = NCI Yeast Anticancer Drug Screen. Data for the cln2 rad14 strain (AID 165);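 also: 0% = growth equal to vehicle treated cultures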; details: S. cerevisiae cln2 rad14 strain, stronger effect = higher value
How it was run: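 The screen exposed genetically defined yeast (cln2 rad14) to test compounds and scored growth inhibition relative to vehicle-treated controls.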

[5] = NCI Yeast Anticancer Drug Screen. Data for the bub3 strain (AID 167); details: S. cerevisiae bub3 mutant strain, stronger effect = higher value
How it was run: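 Whole-cell yeast assay. The mutant strain was incubated with compounds, and growth inhibition was determined by comparison with vehicle-treated cells.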

[6] = NCI Yeast Anticancer Drug Screen. Data for the mlh1 rad18 strain (AID 175); details: S. cerevisiae mlh1 rad18 strain growth inhibition, stronger effect = higher value
How it was run: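 Compound-treated yeast growth, normalised to vehicle controls. Strain bears defined DNA repair mutations.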

[7] = at 5.0 µM (retest, dose inferred, filed as 0.5)
[8] = at 50.0 µM (retest, dose inferred, filed as 5.0)

| SMILES | growth inhibition [1, 7] | growth inhibition [1, 8] | growth inhibition ([1]; at 50.0 µM) | growth inhibition [2, 7] | growth inhibition [2, 8] | growth inhibition ([2]; at 50.0 µM) | growth inhibition [3, 7] | growth inhibition [3, 8] | growth inhibition ([3]; at 50.0 µM) | growth inhibition [4, 7] | growth inhibition [4, 8] | growth inhibition ([4]; at 50.0 µM) | growth inhibition [5, 7] | growth inhibition [5, 8] | growth inhibition ([5]; at 50.0 µM) | growth inhibition [6, 7] | growth inhibition [6, 8] | growth inhibition ([6]; at 50.0 µM) |
| --- | --- | --- | --- | --- | --- | --- | --- | --- | --- | --- | --- | --- | --- | --- | --- | --- | --- | --- |
| Nc1ccc(Cn2ccc3c4c(N)nc(N)nc4ccc32)cc1 | 14% (inactive) | 83% (active) | 33.7% (inactive) | 29% (inactive) | 96% (active) | 68.3% (inactive) | 7% (inactive) | 88% (active) | 72.7% (active) | 6% (inactive) | 60% (inactive) | 63.2% (inactive) | -10% (inactive) | 84% (active) | 41.4% (inactive) | 13% (inactive) | 87% (active) |  |
| CN(C)CCNc1ccc(CO)c2oc3ccc(O)cc3c(=O)c12 | 17% (inactive) | 41% (inactive) | 26.5% (inactive) | 13% (inactive) | 41% (inactive) | 59.9% (inactive) | 13% (inactive) | 36% (inactive) | 9.95% (inactive) | 22% (inactive) | 28% (inactive) | -14.1% (inactive) | 15% (inactive) | 66% (inactive) | 49% (inactive) | 21% (inactive) | 63% (inactive) |  |
| CCN(CCO)CCNc1ccc(C)c2sc3ccccc3c(=O)c12 | 36% (inactive) | 98% (active) | 88.2% (active) | 13% (inactive) | 92% (active) | 90.7% (active) | 9% (inactive) | 98% (active) | 91.8% (active) | 21% (inactive) | 94% (active) | 90.8% (active) | 6% (inactive) | 98% (active) | 90.5% (active) | 23% (inactive) | 98% (active) |  |
| Nc1nnc(/C=C/c2ccccc2)o1 | 2% (inactive) | -22% (inactive) | 19.5% (inactive) | 8% (inactive) | -21% (inactive) | -21.6% (inactive) | -8% (inactive) | -9% (inactive) | -4.6% (inactive) | 1% (inactive) | -4% (inactive) | 42.2% (inactive) | 1% (inactive) | -4% (inactive) | -1.9% (inactive) | 7% (inactive) | 21% (inactive) | -10.2% (inactive) |
| Nc1nc(N)c2c(Cl)c(CNc3ccc(Cl)c(Cl)c3)ccc2n1 | 82% (active) | 98% (active) | 88.1% (active) | 97% (active) | 98% (active) | 91% (active) | 81% (active) | 98% (active) | 90.8% (active) | 46% (inactive) | 98% (active) | 89.9% (active) | 74% (active) | 98% (active) | 89.7% (active) | 75% (active) | 98% (active) |  |
| COc1cc(O)ccc1C(=S)SC | 6% (inactive) | 78% (active) | 85% (active) | 1% (inactive) | 18% (inactive) | 29.6% (inactive) | 5% (inactive) | 66% (inactive) | 42.5% (inactive) | 0% (inactive) | 29% (inactive) | 9% (inactive) | -5% (inactive) | 33% (inactive) | -6.9% (inactive) | 12% (inactive) | 87% (active) | 30.9% (inactive) |
| COc1ccc2nc(C)cc(NCCCCCCCCCNc3cc(C)nc4ccc(OC)cc34)c2c1 | -17% (inactive) | 94% (active) | 83.4% (active) | -30% (inactive) | 94% (active) | 87.9% (active) | -2% (inactive) | 96% (active) | 80.8% (active) | -11% (inactive) | 75% (active) | 71% (active) | -40% (inactive) | 88% (active) | 78.5% (active) | -21% (inactive) | 93% (active) |  |
| Cc1nc2c(nc1C)C(=O)c1ccccc1C2=O | 19% (inactive) | 98% (active) | 85.9% (active) | 14% (inactive) | 99% (active) | 82.4% (active) | 22% (inactive) | 97% (active) | 71.4% (active) | 11% (inactive) | 91% (active) | 31.9% (inactive) | 30% (inactive) | 99% (active) | 67.3% (inactive) | 27% (inactive) | 99% (active) |  |
| Cc1n(-c2ccccc2)c2c([n+]1Cc1ccc([N+](=O)[O-])cc1)C(=O)c1ccccc1C2=O | 1% (inactive) | 97% (active) | 85.2% (active) | -7% (inactive) | 98% (active) | 89% (active) | -10% (inactive) | 98% (active) | 88.5% (active) | 1% (inactive) | 92% (active) | 85.2% (active) | -6% (inactive) | 98% (active) | 88.5% (active) | -8% (inactive) | 96% (active) |  |
| O=C1OC2=C(c3ccccc3)CCCC2C1=O (configuration not stated) | -1% (inactive) | 88% (active) | 83% (active) and -7.3% (inactive) | 3% (inactive) | 89% (active) | 78.5% (active) and 4.7% (inactive) | 1% (inactive) | 69% (inactive) | 93.8% (active) and -3.3% (inactive) | -3% (inactive) | 94% (active) | 92.5% (active) and 0.1% (inactive) | 0% (inactive) | 93% (active) | 85.4% (active) and -6.2% (inactive) | 0% (inactive) | 93% (active) | 91.7% (active) and 3.8% (inactive) |
| COc1ccc(N/N=C(\CCN(C)C)c2ccccc2)cc1 | 7% (inactive) | 51% (inactive) | 80.7% (active) | -2% (inactive) | 40% (inactive) | 3.7% (inactive) | 16% (inactive) | 61% (inactive) | 56.9% (inactive) | 6% (inactive) | 32% (inactive) | 57.9% (inactive) | -6% (inactive) | 78% (active) | 49.2% (inactive) | 12% (inactive) | 78% (active) | 94.8% (active) |
| CCN(CC)c1ccc(NC(C(=O)c2ccccc2)c2ccccc2)cc1 (configuration not stated) | 99% (active) and 2% (inactive) | 99% (active) and 46% (inactive) | 99.4% (active) and 54.9% (inactive) | 97% (active) and 2% (inactive) | 99% (active) and 30% (inactive) | 98.9% (active) and 37.1% (inactive) | 100% (active) and 8% (inactive) | 100% (active) and 83% (active) | 99.2% (active) and 81.2% (active) | 98% (active) and 0% (inactive) | 99% (active) and 7% (inactive) | 98.7% (active) and 42.6% (inactive) | 100% (active) and 2% (inactive) | 99% (active) and 44% (inactive) | 99.2% (active) and 53.5% (inactive) | 99% (active) and 2% (inactive) | 99% (active) and 46% (inactive) | 98.5% (active) and 68.2% (inactive) |
| COC1/C=C\C=C(/C)C(=O)Nc2cc3nc4ccc(Br)cc4oc-3c(c2=O)CC(C)CC(OC)C(O)C(C)/C=C(\C)C1OC(N)=O (configuration not stated) | 44% (inactive) | 97% (active) | 89.2% (active) | 57% (inactive) | 98% (active) | 90.9% (active) | 96% (active) | 98% (active) | 91.5% (active) | 85% (active) | 92% (active) | 89% (active) | 94% (active) | 97% (active) | 90.7% (active) | 57% (inactive) | 98% (active) | 88.1% (active) |
| CN=c1sc2nc(C#N)c(C#N)nc2n1C | -15% (inactive) | 44% (inactive) | 85.3% (active) | -8% (inactive) | 61% (inactive) | 40.1% (inactive) | -23% (inactive) | 35% (inactive) | 75.3% (active) | 2% (inactive) | 23% (inactive) | 63.1% (inactive) | -22% (inactive) | 69% (inactive) | 89.8% (active) | -8% (inactive) | 58% (inactive) | 81.5% (active) |
| NC(CCCCNC(=O)c1ccccc1)C(=O)O (configuration not stated) | -1% (inactive) | 4% (inactive) | 17.2% (inactive) and -18.6% (inactive) | 3% (inactive) | 2% (inactive) | 5.85% (inactive) and -22.1% (inactive) | 0% (inactive) | -3% (inactive) | 0.1% (inactive) and -35.4% (inactive) | 3% (inactive) | 4% (inactive) | 91.9% (active) and -28.2% (inactive) | 17% (inactive) | -2% (inactive) | -5% (inactive) and -23.4% (inactive) | -3% (inactive) | -3% (inactive) | -1.1% (inactive) and -21.9% (inactive) |
| C=C(C)C(=O)Oc1ccc(NC(=O)c2ccccc2)ccc1=O | 5% (inactive) and -1% (inactive) | 96% (active) and 95% (active) | 92.5% (active) and 96.7% (active) | 2% (inactive) and 26% (inactive) | 96% (active) | 75.2% (active) and 83.6% (active) | 7% (inactive) and 19% (inactive) | 95% (active) and 98% (active) | 96% (active) and 94.3% (active) | -1% (inactive) and 1% (inactive) | 92% (active) | 89.5% (active) and 83.8% (active) | 5% (inactive) and 0% (inactive) | 94% (active) and 93% (active) | 89.5% (active) and 93% (active) | 13% (inactive) and 6% (inactive) | 98% (active) | 96.8% (active) and 96.6% (active) |
| N#CC(=C1C=CC(=NOC(=O)Nc2cccc3ccccc23)C=C1)c1ccccc1 | 44% (inactive) | 99% (active) | 97.8% (active) | 35% (inactive) | 99% (active) | 97.7% (active) | 51% (inactive) | 100% (active) | 98.5% (active) | 10% (inactive) | 99% (active) | 97.7% (active) | 62% (inactive) | 99% (active) | 98.3% (active) | 30% (inactive) | 99% (active) | 97.5% (active) |
| COC(=O)C(=O)C(C(=O)C(c1ccccc1)c1ccccc1)c1nc2n(c1O)/C(=N/C(=O)Nc1ccc(Cl)cc1)N=N2 (configuration not stated) | 0% (inactive) | 41% (inactive) | 76.6% (active) | 6% (inactive) | 58% (inactive) | 87.2% (active) | 6% (inactive) | 80% (active) | 85.7% (active) | -11% (inactive) | 30% (inactive) | 56.3% (inactive) | -1% (inactive) | 35% (inactive) | 41.2% (inactive) | -3% (inactive) | 41% (inactive) | 78.5% (active) |

— PubChem BioAssay (NCI)
